The sample as a whole holds a higher share of hits than the screen did.
ST2 inh – inhibitors of human ST2 (IL1RL1) binding to IL-33, primary screen, biochemical, AlphaLISA; inhibition, % for hits at 17 µM; AlphaLISA ST2-Fc/biotin-IL-33 interaction, 1 h; 78,000 compounds, 2.3% hits; in the data active = inhibition above about 30%
Target sequence (Q01638 whole entry, looked up): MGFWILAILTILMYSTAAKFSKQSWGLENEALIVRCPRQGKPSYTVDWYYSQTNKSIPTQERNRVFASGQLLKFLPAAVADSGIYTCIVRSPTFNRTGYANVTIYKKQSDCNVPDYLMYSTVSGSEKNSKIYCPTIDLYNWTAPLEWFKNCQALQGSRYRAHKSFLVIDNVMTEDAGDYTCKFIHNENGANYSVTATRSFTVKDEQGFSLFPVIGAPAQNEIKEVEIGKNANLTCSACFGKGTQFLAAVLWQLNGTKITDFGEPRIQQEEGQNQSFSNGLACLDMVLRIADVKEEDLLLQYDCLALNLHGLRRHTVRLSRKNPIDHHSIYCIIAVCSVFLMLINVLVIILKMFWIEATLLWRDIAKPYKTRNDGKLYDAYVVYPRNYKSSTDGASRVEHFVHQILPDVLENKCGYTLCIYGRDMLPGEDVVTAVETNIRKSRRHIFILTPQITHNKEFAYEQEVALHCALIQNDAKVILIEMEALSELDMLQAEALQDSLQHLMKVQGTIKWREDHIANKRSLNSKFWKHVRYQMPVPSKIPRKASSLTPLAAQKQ
An asterisk follows results filed as active; i = inactive; ! = not confirmed by another sample.

SMILES	ST2 inh
CCOC(=O)CCSc1nc(C)c2cc(C)ccc2n1	i
CNC(=O)c1c(NC(=O)c2ccccc2F)sc2c1CCCCC2	i
COc1ccc(C(=O)Nc2c(-c3cccs3)nc3ccccn23)cc1OC	i
Cc1nc(CC(=O)NC(c2nnc3n2CCNCC3)C(C)C)c(C)s1 (configuration not stated)	i
C=CCNC(=O)Nc1nc2c(s1)C[C@]1(C)CC[C@@H]3[C@H](OC(=O)[C@H]3C)[C@H]1[C@@H]2C	34%*
O=[N+]([O-])c1ccc(-c2cn3cc(Br)ccc3n2)cc1	31%*
CCCCC1(C)OC(=O)C(=Cc2ccc(Br)o2)C(=O)O1 (configuration not stated)	73%*
CC1(C)CC(=O)C2=C(C1)Nc1ccccc1N(C(=O)Cc1ccc(Cl)cc1)C2c1cccnc1 (configuration not stated)	40%*
COc1ccc2cc3cc(C(=O)N4CCN(c5cccc(Cl)c5)CC4)oc3nc2c1	i
CC1=C(C(=O)OC2CCCCC2)C(c2cccc(F)c2)n2nnnc2N1 (configuration not stated)	i
CC(Cc1c[nH]c2ccccc12)NC(N)=O (configuration not stated)	i
Cc1ccc([N+](=O)[O-])cc1NC(=O)C1[C@@H]2[C@H]3CC[C@H](C3)[C@H]12 (some centres not stated)	i
O=C(O)c1ccc(CN2CC[C@H](c3nnc(-c4ccco4)o3)C2)cc1	i
CC(C)(C)NC(=O)c1ccc(-c2ccccc2)cc1	i
CCOCCCn1c(SCC(N)=O)nc2c(sc3ccccc32)c1=O	i
Cc1cc(C)c(S(=O)(=O)NCCCn2c(C(F)(F)F)nc3cccnc32)c(C)c1	i
Cc1ccc(S(=O)(=O)Nc2cccc(Cl)c2)cc1	i
O=[N+]([O-])c1ccc(C2CNC(c3ccccc3)O2)cc1 (configuration not stated)	i
Cc1ccc(-c2nc(SC3CC(=O)N(c4cccc(C(F)(F)F)c4)C3=O)n[nH]2)cc1 (configuration not stated)	i
CN1C[C@H](NC(=O)Nc2ccccc2Oc2ccccc2)C[C@H]1CO	i
Cc1c(C#N)c2ncnc(NCCc3ccccc3)c2n1-c1ccccc1	i
CC1=NN(c2ccccc2)C(=O)/C1=C\c1ccc(OCc2ccccc2)cc1	32%*
CCC1=C(c2ccc(OC)cc2)S(=O)(=O)N(CC(=O)Nc2cc(Cl)c(OC)cc2OC)C1=O	i
Cc1c(Cl)c(C(=O)N2CCCC(O)(CO)CC2)nn1C (configuration not stated)	i
CC(=O)C1=C(O)C(=O)N(c2ccc(C(=O)O)cc2)C1c1ccc(Cl)cc1 (configuration not stated)	i
SMILES	ST2 inh
CC(C)c1ccc2c(c1)CCC1[C@](C)(C(=O)O)CCC[C@]21C (some centres not stated)	i
CCOc1cccc(C(=O)Nc2ccc(C)cc2[N+](=O)[O-])c1	i
Cc1cc(NC(=O)CN2C(=O)S/C(=C\c3ccc(Cl)cc3)C2=O)no1	i
COc1ccc(S(=O)(=O)Nc2ccc(NC(C)=O)cc2)cc1	i
O=C1CCc2cc(S(=O)(=O)N3CCC4(CCNCC4)C3)ccc2N1	i
CCN1C(=O)N(CCN(C)C)C(=O)C12CCN(Cc1ccc(SC)cc1)CC2	51%*
NC(=O)c1nc(CN2CCOC(C(F)(F)F)C2)no1 (configuration not stated)	i
Cc1ccc(Cl)cc1N(C)C(=O)Cc1c(C(=O)O)[nH]c2ccc(Cl)cc12	i
O=S(=O)(NC(c1c[nH]c2ccccc12)C(Cl)(Cl)Cl)c1ccccc1 (configuration not stated)	i
Cc1ccc(-c2[nH]nc3c2C(c2ccccc2F)C(C#N)=C(N)O3)cc1 (configuration not stated)	i
O=C1NC(=O)N(c2ccccc2)C(=O)C1C(c1ccccc1)c1ccccc1 (configuration not stated)	i
COc1ccc(N=Cc2cc(Cl)cc([N+](=O)[O-])c2O)cc1Cl	i
O=C(NC1CCCCCCC1)C1c2ccccc2C(=O)N1CCCN1CCOCC1 (configuration not stated)	i
Cc1cc(OCC(O)CNC(C)(C)C)ccc1C(C)C (configuration not stated)	i
CC(C)(C)C(=O)Nc1c2c(nn1-c1ccc(Cl)cc1)CSC2	i
O=C(CCCn1c(=O)[nH]c2ccsc2c1=O)N1CCN(c2cccc(Cl)c2)CC1	i
O=C(CCS(=O)(=O)c1cccs1)Nc1ccc(C(=O)NC2CCCCC2)cc1	i
O=C(O)C1(Cc2ccccc2C(F)(F)F)CCN(CC2CC2)CC1	i
CCCCOc1ccc(C(=O)Nc2sc3c(c2C(=O)OCC)CC(C)(C)OC3)cc1	i
CCOc1ccc(S(=O)(=O)NCCCOC(C)C)c2cccnc12	i
O=C(c1ccccn1)C1CCCN(Cc2nc(Cc3cccc(C(F)(F)F)c3)no2)C1 (configuration not stated)	i
CCCCN(CC)S(=O)(=O)c1ccc(C(=O)Nc2nnc(-c3ccc(OC)cc3)o2)cc1	i
O=C(CSc1nc2ccc(NC(=O)c3ccccc3F)cc2s1)NCC1CCCO1 (configuration not stated)	i
CC(=O)c1c(OC(=O)c2ccccc2Cl)ccc2c(C)cc(=O)oc12	i
COC(=O)c1ccc2c(c1)NC(=O)C(N(C)C1CCCCC1)S2 (configuration not stated)	i
SMILES	ST2 inh
COc1cccc(/C=C2/SC(N3CCCC3)=NC2=O)c1OC	i
CC(=O)c1ccccc1-c1ccc2c(c1)CC(CNC(=O)c1cccc(-n3cccn3)c1)O2 (configuration not stated)	i
CC1CCCC(C)N1CCNC(=O)c1ccc2c(c1)ncn2C1CCCC1 (configuration not stated)	i
Cc1ccc(Cn2cc(CCC(=O)O)c3ccccc32)cc1	i
CC(C)NC(=O)C1CC(=O)N(c2ccc(F)c(Cl)c2)C1 (configuration not stated)	i
O=C(c1ccc(Cl)cc1OC1CCN(Cc2ccccc2F)CC1)N1CCCCC1	i
Cc1ccc(OCC(=O)Nc2cc(-c3nc4ncccc4o3)ccc2Cl)cc1C	30%*
Cc1cccc(C2C3=C(Nc4c2c(=O)n(C)c(=O)n4C)c2ccccc2C3=O)c1 (configuration not stated)	i
COc1ccc(NC(=O)c2cccc(Oc3ccc(C(F)(F)F)cc3[N+](=O)[O-])c2)cc1	i
CC(=O)Nc1ccccc1NC(=O)COc1ccc(C(C)C)cc1	i
Cc1cccc(N=C2c3ccccc3-c3ncccc32)c1	41%*
O=C1C=C(Nc2cccc(C(F)(F)F)c2)C(=O)c2ccccc21	31%*
COc1ccc(OC)c(C2C(C(=O)Nc3ccc(C)cc3C)=C(C)Nc3nnnn32)c1 (configuration not stated)	i
OCCn1c(-c2ccc(Cl)cc2)csc1=Nc1ccccc1	61%*
CCCNC(=O)c1sc2c(Cl)c(OC)ccc2c1Cl	53%*
COc1ccc(S(=O)(=O)NC2CCCCC2C)cc1OC (configuration not stated)	34%*!
OCC1(Cc2ccccc2)CCNCC1	i
O=C(Nc1c(-c2ccc(F)cc2)nc2ccccn12)c1c(F)cccc1F	i
CC(C)CN(Cc1ccsc1)C(=O)c1ccc2c(c1)ncn2CCO	i
COc1ccc(Cl)cc1NC(=O)c1cc2c(=O)n3ccccc3nc2s1	37%*
O=[N+]([O-])c1ccc(-c2cnc(-c3ccccc3)nc2)cc1	i

Screening data (PubChem BioAssay)
